Data taken from PubChem BioAssay AID694 (Emory University Molecular Libraries Screening Center, 2007).
Out of some 1,300 compounds screened, about 25 (2%) were called active. No rule for the calls is given here. Only a selection was taken, and actives are over-represented in it overall.

Target: Estrogen receptor (Homo sapiens) (UniProt P03372)
Assay: ERα coactivator peptide binding inhibitors, primary screen, biochemical, LOPAC library, TR-FRET (AID 694);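 also: receptor was agonist-bound with estradiol present during the assay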
Details: TR-FRET ERalpha-coactivator peptide binding, stronger effect = higher value

Chain of Estrogen receptor (Homo sapiens) (P03372 whole entry, looked up): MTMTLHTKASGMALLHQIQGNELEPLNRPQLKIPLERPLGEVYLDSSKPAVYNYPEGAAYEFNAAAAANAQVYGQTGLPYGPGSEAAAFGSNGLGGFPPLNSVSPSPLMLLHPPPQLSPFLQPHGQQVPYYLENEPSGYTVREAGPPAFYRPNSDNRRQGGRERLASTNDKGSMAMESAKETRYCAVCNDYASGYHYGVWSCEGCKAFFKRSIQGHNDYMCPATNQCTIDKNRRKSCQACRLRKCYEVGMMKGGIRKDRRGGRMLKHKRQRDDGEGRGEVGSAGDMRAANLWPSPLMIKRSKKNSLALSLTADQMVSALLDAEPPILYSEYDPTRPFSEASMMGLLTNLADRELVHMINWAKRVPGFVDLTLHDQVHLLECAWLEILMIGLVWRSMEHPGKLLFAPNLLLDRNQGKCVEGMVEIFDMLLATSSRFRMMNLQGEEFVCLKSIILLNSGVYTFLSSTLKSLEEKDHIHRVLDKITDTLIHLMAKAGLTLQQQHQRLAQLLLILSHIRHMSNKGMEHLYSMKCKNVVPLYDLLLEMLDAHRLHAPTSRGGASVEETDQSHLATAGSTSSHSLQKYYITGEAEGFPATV

For CCCN(CCC)CCc1ccc(O)c(O)c1, the inhibition (at 45 µM) was -9.9% (inactive) and the inhibition (inhibition, at 15 µM) was 5.4%.

In the case of CCCN(CCC)[C@@H]1CCc2ccc(O)cc2C1, the inhibition (at 45 µM) is reported as -8.07% (inactive) and the inhibition (inhibition, at 15 µM) is reported as 3.7%.

With NC(Cc1cc(O)c(O)cc1O)C(=O)O (stereo not given) the inhibition (at 45 µM) was 100% [fluorescence artefact?] (active) and the inhibition (inhibition, at 15 µM) was 100%.

CN(N=O)c1ccc(O)c(O)c1 was tested, and the inhibition (at 45 µM) was 99.9% [fluorescence artefact?] (active) and the inhibition (inhibition, at 15 µM) was 100%.

In the case of Fc1ccc(C(OCCN2CCN(CCCc3ccccc3)CC2)c2ccc(F)cc2)cc1, the inhibition (at 45 µM) is reported as -7.86% (inactive) and the inhibition (inhibition, at 15 µM) is reported as -2.51%.

For O=C(O)[C@@H]1CCN1, the inhibition (at 45 µM) was -15.6% (inactive) and the inhibition (inhibition, at 15 µM) was -3.72%.

In the case of CC[C@@H](CO)NC(=O)[C@@H]1C=C2c3cccc4[nH]cc(c34)C[C@H]2N(C)C1, the inhibition (at 45 µM) is reported as 6.08% (inactive) and the inhibition (inhibition, at 15 µM) is reported as 0.61%.

With CN1C[C@@H](CS(=O)(=O)N(C)C)C[C@@H]2c3cccc4c3c(cn4C)C[C@H]21 the inhibition (at 45 µM) was -2.14% (inactive) and the inhibition (inhibition, at 15 µM) was -2.21%.

For CO[C@H]1CC=C2CCN3CCC4=C(CC(=O)OC4)[C@]23C1, the inhibition (at 45 µM) was -3.26% (inactive) and the inhibition (inhibition, at 15 µM) was 3.57%.

c1ccc2c(N3CCNCC3)cccc2c1 was tested, and the inhibition (at 45 µM) was -1.45% (inactive) and the inhibition (inhibition, at 15 µM) was 2.78%.

With CN(N=O)c1cc(O)ccc1O the inhibition (at 45 µM) was 98.6% [fluorescence artefact?] (active) and the inhibition (inhibition, at 15 µM) was 95.4%.

C=CCN1CCC2(C)c3cc(O)ccc3CC1C2C (stereo not given) was tested, and the inhibition (at 45 µM) was -11.9% (inactive) and the inhibition (inhibition, at 15 µM) was -3.04%.

For COC(=O)c1cc2c(cn1)[nH]c1ccccc12, the inhibition (at 45 µM) was -2.45% (inactive) and the inhibition (inhibition, at 15 µM) was 2.65%.

In the case of C[C@@H]1O[C@H](C[N+](C)(C)C)CS1, the inhibition (at 45 µM) is reported as -6.11% (inactive) and the inhibition (inhibition, at 15 µM) is reported as 5.81%.

With O=[N+]([O-])c1ccc(O[C@@H]2O[C@H](CO)[C@@H](O)[C@H](O)[C@H]2F)c([N+](=O)[O-])c1 the inhibition (at 45 µM) was -0.11% (inactive) and the inhibition (inhibition, at 15 µM) was 6.88%.

For Clc1ccc(C(c2ccc(Cl)cc2)n2cc[n+](CC(OCc3ccc(Cl)cc3Cl)c3ccc(Cl)cc3Cl)c2)cc1 (stereo not given), the inhibition (at 45 µM) was 59.5% [fluorescence artefact?] (active) and the inhibition (inhibition, at 15 µM) was 52.6%.

Cc1o[nH]c(=O)c1CC(N)C(=O)O (stereo not given) was tested, and the inhibition (at 45 µM) was -4.5% (inactive) and the inhibition (inhibition, at 15 µM) was -1.59%.

N[C@@H](CCl)C(=O)O was tested, and the inhibition (at 45 µM) was -9.05% (inactive) and the inhibition (inhibition, at 15 µM) was -4.18%.

With CCCN(CCC)C1CCc2ccc(O)cc2C1 (stereo not given) the inhibition (at 45 µM) was -3.18% (inactive) and the inhibition (inhibition, at 15 µM) was 3.52%.

With N[C@@H](Cn1cc(I)c(=O)[nH]c1=O)C(=O)O the inhibition (at 45 µM) was 0.52% (inactive) and the inhibition (inhibition, at 15 µM) was 3.65%.
